# Compound activity deposited in PubChem by Sanford-Burnham Center for Chemical Genomics.
# Most compounds without a hit are left out; they make up all but 28% or so of the library.
# CYP2C19 activ = human CYP2C19 activators, primary screen, biochemical, luminescence | 96,000 tested, under 10 active | Cytochrome P450 2C19 (Homo sapiens), P33261 | recombinant CYP2C19, luciferin-H EGE luminescence; active compounds read high; 0 = fully inhibited enzyme, 1 = untreated enzyme | activation factor at 5 µM;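 active means activation factor of at least 2 at 5 µM in the primary screen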;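 further: 0 = wells with 2.5 mM tranylcypromine and 1 = vehicle-only wells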
# Target sequence (P33261 whole entry, looked up): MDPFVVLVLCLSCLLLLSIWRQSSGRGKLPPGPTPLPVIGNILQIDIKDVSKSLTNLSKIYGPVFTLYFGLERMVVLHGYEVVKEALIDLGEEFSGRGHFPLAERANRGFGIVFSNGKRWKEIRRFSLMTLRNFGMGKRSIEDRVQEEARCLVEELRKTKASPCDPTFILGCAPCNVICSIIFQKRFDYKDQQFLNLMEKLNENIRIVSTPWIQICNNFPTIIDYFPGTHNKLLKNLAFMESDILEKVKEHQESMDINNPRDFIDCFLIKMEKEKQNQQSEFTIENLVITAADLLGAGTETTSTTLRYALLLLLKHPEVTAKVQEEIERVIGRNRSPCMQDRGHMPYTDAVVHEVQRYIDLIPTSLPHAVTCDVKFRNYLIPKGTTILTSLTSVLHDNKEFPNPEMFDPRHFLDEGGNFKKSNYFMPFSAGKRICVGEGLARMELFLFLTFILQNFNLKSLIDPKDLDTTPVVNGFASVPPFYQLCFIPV
# CYP2C19 inhib = blockers of cytochrome P450 2C19 activity – biochemical, luminescence, ADME assay, primary screen | P33261 | CYP2C19 Supersomes, luciferin-H EGE luminescence, 30 min | inhibition, % at 5 µM | 21% of 96,000 active;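 active means CYP2C19 inhibition above a set limit at 5 µM in the primary screen, cut at about 50% in these data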;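 further: plate controls were negative control wells for no effect and 2.5 mM tranylcypromine positive control for full effect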
# CYP2C9 act = human CYP2C9 activators, primary screen, biochemical, luminescence; Cytochrome P450 2C9 (Homo sapiens), P11712; recombinant CYP2C9, luciferin-H conversion; active compounds read high; factor 1 = untreated enzyme, 0 = blocked; activation factor at 5 µM; 1.4% of 96,000 active;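 active means activation factor of 2 or more for CYP2C9 at a 5 µM dose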;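 further: 0 = sulfaphenazole-blocked wells and 1 = vehicle-only wells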
# Pyk2 oligo antag = antagonists of Pyk2 self-association, primary screen, Q293 cells, FERM NanoBiT luminescence, HTS | Protein-tyrosine kinase 2-beta (Homo sapiens), Q14289 | AID 1347419, 2020 | z-score (the deposit names both 25 µM and 10 µM) | 0.83% of 99,000 active | active compounds read low;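 active means Z-score of -3 or lower, scaled per plate to the spread of control and sample wells; inactive means z-score above -3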;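 further: negative z-score means lost luminescence so less FERM oligomerization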
# CYP2C9 inhib = blockers of cytochrome P450 2C9 activity – biochemical, luminescence, ADME assay, primary screen; CYP2C9 Supersomes, luciferin-H conversion; inhibition, % at 5 µM; 20% of 96,000 active; AID 777, 2007;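 active means blocking of liver enzyme CYP2C9 beyond about 50% at 5 µM, limit read from the data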
# * = called active by the depositor; . = no result shown.
SMILES,CYP2C19 activ,CYP2C19 inhib,CYP2C9 act,Pyk2 oligo antag,CYP2C9 inhib
COCCOC(=O)c1c(C)n(C)c2ccc(OC(=O)C3CC3)cc12,0.8,25,0.7,1.4,30
CC1(C)CC(=O)c2cn3c(nc2C1)nc1ccccc13,1,5,1.1,0.65,-7
N#Cc1c(NCCO)nc(NCc2ccccc2)c2c1CCN(Cc1ccccc1)C2,0.7,26,0.1,.,94*
Cc1cc(C)c(S(C)(=O)=O)c(S(=O)(=O)c2ccc(Cl)cc2)n1,0.7,29,0.6,-0.84,37
CC(=O)OCCOc1nc(N(C)C)nc(N(C)C)n1,0.9,5,1.1,0.48,-12
O=C(NCc1ccccc1)N1CCC(c2nc3ccccc3[nH]2)CC1,1.1,-14,0.9,0.76,10
CC(C)(C)c1ccc(OCC(=O)NCc2ccco2)c(Br)c1,0.5,46,0.2,0.88,76*
O=C(Nc1c(C(=O)Nc2ccccc2)cnn1-c1ccccc1)c1ccco1,1.1,-6,0.7,0.5,26
Cc1ccc(NC(=O)CCC(=O)NNC(=O)Cc2ccccc2)cc1C,0.7,25,1.1,-0.76,-10
Nc1cccc(S(=O)(=O)c2cccc(N)c2)c1,0.9,7,3*,-0.34,-201
Cc1cc(Nc2ccc(N3CCC(C)CC3)cc2)n2ncnc2n1,1,-1,1,1.2,4
O=C(c1ccccc1)c1cc([N+](=O)[O-])ccc1N1CCOCC1,.,.,.,0.19,.
CCCC(=O)Nc1nc2c(c(=O)[nH]1)CCCC2,1,3,1,1.6,-1
O=C(CSc1nnc(NC(=O)c2ccco2)s1)NC1CCCC1,1.1,-7,0.9,0.03,10
O=C(CSc1nnnn1-c1cccnc1)NCc1cccs1,0.8,17,0.9,0.06,13
Cc1cccc(-n2ncc(C#N)c2N)c1,1.1,-10,1.2,-0.14,-19
CCOc1ccc(Nc2ncnc3c2cnn3Cc2ccccc2)cc1,0.7,29,0.6,-3.1*,36
COc1ccc(OC)c(NC(=O)CC(NCCC2=CCCCC2)C(=O)O)c1 (stereo not drawn),1,4,0.7,.,34
O=C(NCCOc1ccccc1)c1ccc2c(c1)OCO2,0.1,86*,0.4,0.23,59*
COc1ccccc1NC(=O)c1ccc(NS(=O)(=O)c2c(C)noc2C)cc1,1,4,1.4,-0.97,-44
CCCc1ccc(-c2cc(C(=O)N/N=C/c3ccc([N+](=O)[O-])o3)c3ccccc3n2)cc1,0.5,51*,0,0.02,96*
COC(=O)c1ccc(CN2C(=O)NC3(CCCCC3C)C2=O)o1 (stereo not drawn),0.9,9,1.1,-0.87,-8
O=C(NCC1CCN(c2ccc(S(=O)(=O)N3CCOCC3)cc2)CC1)c1ccc(Cl)cc1,0.6,41,0.8,0.35,21
O=C(O)CCC(=O)N1CC=C(c2ccccc2)CC1,0.9,12,0.7,0.94,27
Cc1ccc(SCCC(=O)N2CCCC2)cc1,0.1,90*,0.5,1.2,49
SMILES,CYP2C19 activ,CYP2C19 inhib,CYP2C9 act,Pyk2 oligo antag,CYP2C9 inhib
O=C(NCc1ccccc1Cl)c1cnc2n(c1=O)CCS2,0.4,64*,1,.,4
Cn1c(CNc2ccccc2O)nc2ccccc21,0.3,70*,0.9,.,13
O=C1C(C=NCc2ccncc2)=C(O)c2ccccc21,0.2,76*,0.2,-0.01,85*
CSC(=NS(=O)(=O)c1ccccc1)SC,0.9,7,1.4,-0.71,-42
O=S(=O)(c1ccccc1)N1CCN(c2cc(-c3ccccc3)nc3ncnn23)CC1,1,4,1,-3.8*,4
CC(=O)OC(C(=O)NC1CCCCC1)c1ccc(C#N)cc1 (stereo not drawn),0.9,15,0.8,0.1,17
Cc1c(OC(=O)CNC(=O)OC(C)(C)C)ccc2c3c(c(=O)oc12)CCC3,0.6,41,2.7*,-0.14,-173
CCCOc1ccc(/C(O)=C2/C(=O)C(=O)N(CCN(C)C)C2c2ccncc2)cc1 (stereo not drawn),.,.,.,0.45,.
O=C(CCSc1ccc(Cl)cc1)c1cccs1,0.9,13,0.9,0.77,6
Cc1ccc(NC(=O)c2cc(C)nn2-c2ccccc2)cc1,0.4,60*,0.7,.,29
O=C(CSc1ncn(-c2ccccc2)n1)Nc1nc(-c2ccccc2)cs1,.,.,.,-0.17,.
CCN(CC)c1cnn(C/C(=N\OC)c2ccc(Cl)cc2)c(=O)c1Br,0,97*,0.1,-1.7,94*
O=C(CSc1nnnn1C1CCCC1)c1ccc2c(c1)OCCO2,0.8,23,0.7,-0.88,27
CCCC1=C(C(=O)OCC)C(c2cc(Cl)cc(OC)c2OCC(=O)OCC)NC(=O)N1 (stereo not drawn),0.6,42,0.1,-3.1*,88*
Cc1noc(C)c1CSc1nc2ccccc2n1CCc1ccccc1,0.4,63*,0.4,-1.1,62*
CCN(CC)S(=O)(=O)c1cccc(NC(=O)C(=O)c2c(-c3ccccc3)cc3ccccn23)c1,0.4,57*,0.4,0.34,65*
Cc1ccc(S(=O)(=O)Nc2cc(-c3nn(C)c(=O)c4ccccc34)ccc2N2CCOCC2)cc1,0.1,93*,0.1,-0.38,94*
COc1ccccc1C(=O)n1nc(-c2ccccc2)nc1NCc1ccco1,0.4,61*,0.4,-1.4,59*
O=C(Cn1nnc(-c2ccncc2)n1)N(C1CCCCC1)C1CCCCC1,0.1,87*,0.1,-0.72,87*
CC(C)(C)c1cc(CCC(=O)N2CCNCC2)c(C(C)(C)C)cc1O,0.9,6,0.3,0.45,74*
C=CCn1c(SCC(=O)N2CCN(C(=O)c3ccco3)CC2)nc2sc(CC)cc2c1=O,0.1,90*,0,-0.13,99*
CNC(=O)CN(C)S(=O)(=O)c1ccc(F)cc1,0.9,7,0.8,0.74,21
CCOc1cccc(C(=O)N2CCCCC2c2cccnc2)c1 (stereo not drawn),0.6,43,2.1*,-1.5,-108
CCSc1nnc(NC(=O)c2nc(-c3ccccc3)n(-c3ccccc3)n2)s1,0.5,55*,0.1,-2.9,92*
O=C1CC(NCc2ccncc2)C(=O)N1c1ccc(Cl)cc1 (stereo not drawn),0.1,88*,0.2,-0.8,82*
